# Most compounds without a hit are left out; they make up all but 2.3% or so of the library.
# MCL1-BIM inh: inhibitors of MCL1 binding to BIM-BH3, primary screen, biochemical, fluorescence polarization; Induced myeloid leukemia cell differentiation protein Mcl-1 (Homo sapiens), Q07820; GST-MCL1 / FITC-Bim-BH3 fluorescence polarization; inhibition, % at 10.9 µM; actives 0.68% (n = 320,000); AID 2057, 2009;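 active means inhibition above the mean inhibition of all tested compounds plus 3 SD, set per campaign, cut at about 40% in these data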;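 further: 0% = DMSO wells and 100% = unlabeled Bim-BH3 peptide control; higher means more loss of mP so more displacement of Bim peptide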
# Target sequence (Q07820 whole entry, looked up): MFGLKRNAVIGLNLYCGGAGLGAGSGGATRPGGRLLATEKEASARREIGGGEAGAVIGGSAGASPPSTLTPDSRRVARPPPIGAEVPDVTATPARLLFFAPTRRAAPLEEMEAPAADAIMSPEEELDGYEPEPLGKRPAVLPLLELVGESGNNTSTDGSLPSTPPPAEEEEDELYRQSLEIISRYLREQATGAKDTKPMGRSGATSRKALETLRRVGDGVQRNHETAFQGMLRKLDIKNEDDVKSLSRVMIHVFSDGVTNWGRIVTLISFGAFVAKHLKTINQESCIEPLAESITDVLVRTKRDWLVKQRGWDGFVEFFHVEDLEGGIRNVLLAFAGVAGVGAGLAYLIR
# Mcl1 Noxa PPI: Mcl-1/Noxa binding inhibitors, primary screen, biochemical, TR-FRET, 1536-well; Induced myeloid leukemia cell differentiation protein Mcl-1 (Homo sapiens), Q07820; AID 1022, 2008; TR-FRET Mcl-1/Noxa peptide binding, 2 h; actives 1.5% (n = 220,000); inhibition, % at 21.7 µM;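 active means compounds that cut the protein-peptide binding signal by more than 50% relative to plate controls in a single-dose test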;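 further: His-tagged Mcl-1 with rhodamine Noxa BH3 peptide and terbium anti-His antibody; 0% = Mcl-1 plus Noxa peptide wells and 100% = peptide-only wells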
# Mcl1-Bid inh: Mcl-1/Bid binding inhibitors, primary screen, biochemical, TR-FRET, 1536-well. Induced myeloid leukemia cell differentiation protein Mcl-1 (Homo sapiens), Q07820. TR-FRET Mcl-1/Bid-Dy647 peptide binding. inhibition, % at 21.7 µM. actives 0.97% (n = 220,000);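 active means compounds that cut the binding signal by more than half at the single screening dose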;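 further: His-tagged Mcl-1 with europium anti-His antibody binding Bid BH3 peptide; 0% = Mcl-1 plus peptide wells and 100% = peptide-only wells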
# Bcl-xL primary: inhibitors of human Bcl-xL, primary screen, biochemical, fluorescence polarization, HTS | GST-Bcl-xL / FITC-Bim BH3 peptide fluorescence polarization | AID 2129, 2009 | actives 0.7% (n = 320,000) | inhibition, % at 10.9 µM;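 active means inhibition above the mean of all tested compounds plus 3 SD, cutoff set per campaign, cut at about 30% in these data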;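 further: 0% = DMSO wells and 100% = unlabeled Bim-BH3 peptide competitor; inhibitors lower millipolarization by displacing the labeled peptide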
# GLD-1 RNA inh: GLD-1/TGE RNA complex disruptors, primary screen, biochemical, fluorescence polarization; Female germline-specific tumor suppressor gld-1 (Caenorhabditis elegans), Q17339; purified GLD-1 + fluorescein TGE RNA; inhibition, % at 5.96 µM; actives 0.44% (n = 320,000); AID 2280, 2010;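 active means percent inhibition above a per-plate cutoff, the plate mean of test compounds plus 3 SD, cut at about 30% in these data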;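 further: 0% = DMSO wells with GLD-1 and probe and 100% = wells lacking GLD-1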
# Bim-Mcl-1: inhibitors of Bim peptide binding to Mcl-1, primary screen, biochemical, bead-based flow cytometry, multiplex. Induced myeloid leukemia cell differentiation protein Mcl-1 (Homo sapiens), Q07820. Bim peptide-Mcl-1 binding. inhibition, % at 10 µM. actives 0.1% (n = 190,000). AID 1009, 2008; in the data active means inhibition above about 40%;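 further: 0% = no compound tracer wells and 100% = peptide blocker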
# BCLXL inh confirm: Bcl-xL inhibitors blocking Bim BH3 binding, confirmation, counter-screen for MCL1 inhibitor project, biochemical, fluorescence polarization | shares compounds with MCL1-BIM inh | GST-Bcl-xL / FITC-Bim BH3 peptide FP binding | inhibition, % at 10.9 µM | actives 54% (n = 1,700) | AID 2166, 2009;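 active means inhibition above a cutoff equal to the mean inhibition of all tested compounds plus 3 SD, cut at about 30% in these data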;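 further: 0% = DMSO wells and 100% = unlabeled Bim BH3 control peptide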
# MCL1 BIM confirm: inhibitors of MCL1 binding to BIM-BH3, confirmation, biochemical, fluorescence polarization, triplicate; shares compounds with MCL1-BIM inh; GST-MCL1 / FITC-Bim-BH3 fluorescence polarization; inhibition, % at 10.9 µM; actives 61% (n = 1,700);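 active means inhibition above the average of all tested compounds plus 3 SD, cut at about 40% in these data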;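 further: 0% = DMSO wells and 100% = unlabeled Bim-BH3 control peptide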
# The depositor's hits bear a star; nt = no result shown; + = active, no number.
SMILES,MCL1-BIM inh,Mcl1 Noxa PPI,Mcl1-Bid inh,Bcl-xL primary,GLD-1 RNA inh,Bim-Mcl-1,BCLXL inh confirm,MCL1 BIM confirm
Cc1cccc(N2C(=O)c3cccc4c(N)ccc(c34)C2=O)c1,+,nt,nt,+,+,nt,198*,+
O=C1/C(=C\c2ccc(O)cc2)SC(=S)N1Cc1ccccc1,-28,nt,nt,-21,-42,nt,nt,nt
CCC(=O)Nc1ccc(C(=O)COC(=O)c2nc3nccc(C)n3n2)cc1,54*,nt,nt,3,8,nt,1,52*
CCCCC1=CC2=C(c3ccco3)C(=O)C(C)(OC(=O)c3ccc(OC)cc3)C(=O)C2=CN1CCOC (stereo not given),23,3,-133,18,16,nt,nt,nt
CCN(CC)c1ccc(/C=C/C(=O)C2C(=O)C=C(C)OC2=O)cc1 (stereo not given),79*,25,-46,76*,-102,nt,79*,125*
Cc1nnc(SCc2nc3sc(C(=O)O)c(C)c3c(=O)[nH]2)s1,15,14,0,10,0,nt,nt,nt
Cc1oc(/N=C/c2ccccc2O)c(C#N)c1C,9,nt,-20,13,18,-3,nt,nt
Cc1ccc2c(c1)c1nc3ccccc3nc1n2C,76*,nt,nt,58*,19,nt,84*,136*
Cc1ccc(-c2nnn(CCC(=O)N3CCCCC3C)n2)cc1 (stereo not given),3,6,-37,1,-1,-8,nt,nt
CCC1(C(=O)OC)NC(c2ccccc2OC)C2C(=O)N(C)C(=O)C21 (stereo not given),58*,-14,-25,58*,11,6,3,-3
CC(CC(=O)Nc1ccc(S(=O)(=O)Nc2ncccn2)cc1)c1ccccc1 (stereo not given),1,nt,nt,2,5,nt,nt,nt
C=CCn1c(CC#N)nnc1N1CCOCC1,65*,34,-2,-2,-4,-2,7,4
CNC(=O)COC(=O)c1ccccc1C(=O)c1ccc(Cl)c([N+](=O)[O-])c1,nt,9,-21,nt,nt,-4,nt,nt
Cc1ccc(C(=O)OCCOc2cccc(Cl)c2)cc1S(=O)(=O)N1CCOCC1,-6,nt,nt,0,0,nt,nt,nt
CC(=O)c1cc(C(=O)N2CCCC(C(=O)c3ccc(Cl)cc3)C2)cs1 (stereo not given),-1,nt,nt,2,0,nt,nt,nt
CCOC(=O)CSc1nc(N2CCOCC2)c2c(c1C#N)CC(C)(C)N(C)C2,56*,-3,-16,59*,73*,4,8,13
COC(=O)C1=C(C(=O)OC)C(c2ccccc2O)c2sc(=O)[nH]c2S1 (stereo not given),54*,56*,-9,33*,3,7,22,54*
CN1CCN(C(c2ccc(Cl)cc2)c2cc(Cl)c3cccnc3c2O)CC1 (stereo not given),43*,nt,nt,18,8,nt,36*,95*
COc1cccc(F)c1C(=O)NC(=O)Nc1ccc2nc(C)oc2c1,119*,23,-45,119*,91*,nt,54*,40
Cc1cc(NC(=O)CCC(=O)N(c2ccccc2C)C(C(=O)NC2CCCC2)c2ccccc2)no1 (stereo not given),1,nt,nt,4,-5,nt,nt,nt
